# Gli-Sufu antag – antagonists of Gli-Sufu signaling. Sufu-KO-LIGHT fibroblasts, Gli luciferase reporter luminescence. inhibition, % at 5 µM. 340,000 compounds, 0.74% hits;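 active = inhibition above about 55%, limit read from the data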
# Beta apoptosis – beta cell apoptosis inhibition | INS-1E cytokine-induced death, ATP luminescence, 48 h; percent of positive-control rescue, neutral wells zero | protection from apoptosis, % (concentration not given with the values) | 300,000 compounds, 0.8% hits | AID 435005;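 active = Every replicate reaches about 75%, or at least half do and their mean reaches it too, limit read from the data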;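 note: higher means more ATP so stronger rescue from cytokine killing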
# Mdm2 MdmX PPI – disrupts the human Mdm2-MdmX interaction; O15151+Q00987; SaOS-2 split-luciferase Mdm2/MdmX complementation, luminescence; inhibition, % at 8 µM; 330,000 compounds, 3% hits; AID 485346;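 active = inhibition of at least 50% at 8 µM in the primary screen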
# 697 NFkB inh – lowers PMA/ionomycin-induced NF-kB signal in 697 B cells. inhibition, % at 4 µM. 697 B-cell NF-kB luciferase reporter, 16 h. 330,000 compounds, 0.33% hits. AID 435022; in the data active = inhibition above about 35%
# Jurkat NFkB inh – inhibitors of the PMA/ionomycin-induced NF-kB reporter in Jurkat cells; PMA/ionomycin-induced NF-kB luciferase reporter, luminescence; inhibition, % at 4 µM; 330,000 compounds, 0.53% hits; AID 435003; in the data active = inhibition above about 50%
# Mdm2 MdmX conf – confirmation of human Mdm2/MdmX interaction inhibitors; shares compounds with Mdm2 MdmX PPI; Mdm2-MdmX binding, luminescent assay; inhibition, % at 8 µM; 10,000 compounds, 55% hits; AID 489028; in the data active = inhibition above about 40%
# FLuc counter – counter-screen for Mdm2/MdmX inhibitors: full-length luciferase; shares compounds with Mdm2 MdmX PPI; SaOS-2 full-length luciferase counterscreen, luminescence; inhibition, % at 8 µM; 6,200 compounds, 77% hits; AID 504607;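 active = mean inhibition at 8 µM reaching about 37%, which flags the compound as non-specific, limit read from the data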;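 note: p53-null SaOS-2 cells with luciferase driven by a doxycycline-inducible promoter; compound on cells about two nights before reading with doxycycline added after day one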
# Hits are given with their value; - = inactive; . = not tested or not shown. Only some compounds are listed: those with a hit (about 4% of all), similar ones and a draw of the others.
SMILES,Gli-Sufu antag,Beta apoptosis,Mdm2 MdmX PPI,697 NFkB inh,Jurkat NFkB inh,Mdm2 MdmX conf,FLuc counter
COc1ccc(/C=C/C(=O)c2ccc(C(=O)/C=C/c3ccc(OC)c(OC)c3)cc2)cc1OC,-,.,54,-,-,-,.
N=c1n(CC(=O)c2ccc(Br)s2)c2ccccc2n1Cc1ccccc1,-,-,96.9,-,-,62.1,53.2
C=CCn1c(COc2ccccc2F)nnc1SCC(=O)Nc1cc2oc3ccccc3c2cc1OC,-,-,54,-,-,-,.
COCCNC(=O)/C(C#N)=C/c1ccc(O)c([N+](=O)[O-])c1,-,-,-,-,-,.,.
CCCCn1c(=O)[nH]c(=O)c2c1nc(-c1ccc(-c3ccccc3Br)o1)n2CCOC,-,-,53.1,-,-,-,.
CCC(=O)Nc1nc(-c2ccc3c(c2)CC(C)N3S(C)(=O)=O)cs1 (centres undefined),-,-,-,-,-,.,.
O=C1N=C(N2CCCCC2)S/C1=C\c1ccccc1F,-,-,-,-,-,.,.
CCN(CC)CCn1c(=N)n(CCOc2ccccc2)c2ccccc21,-,-,50.0,-,-,60.6,62.0
CCC(CO)Oc1cc(NCc2ccccc2)c2ncn(C(C)C)c2c1 (centres undefined),-,-,-,-,-,.,.
COc1ccc(CCN2C(=O)CSC2=S)cc1OC,-,-,85,-,-,84,40
COc1ccc(C(CNC(=O)c2oc3ccc(C)cc3c2C)N2CCCCC2)cc1 (centres undefined),-,.,-,-,-,.,.
COc1ccc(C(=O)Nc2ccc(NC(=O)c3ccccc3)cc2)cc1S(=O)(=O)N1CCOCC1,-,-,86,-,-,-,.
CC1(C)CC(=O)c2sc(NC(=O)c3ccccc3)nc2C1,.,-,-,-,-,.,.
COc1cc(/C=C(\C#N)C(N)=O)ccc1OS(=O)(=O)c1ccc(C)cc1,-,-,-,-,-,.,.
COc1ccccc1NC(=O)NCC(c1ccco1)N1CCCCC1 (centres undefined),-,-,-,-,-,.,.
CC(C)(C)c1csc(NNC(=O)c2ccc(Br)cc2)n1,-,-,64.4,-,-,-,.
OC(c1cc(-c2cccc(Cl)c2)nc2ccccc12)C1CCCCN1 (centres undefined),-,.,.,.,.,.,.
O=C(Nc1ccc(F)cc1)Nc1ccc(N2CCCC2)c(S(=O)(=O)Nc2ccccc2Cl)c1,-,-,91.3,-,-,65.5,-
CCOC(=O)N1CCC(NC(=O)CC2C(=O)NCCN2Cc2cccc(F)c2F)CC1 (centres undefined),-,-,-,-,-,.,.
c1ccc(-c2noc(CC3CCCCC3)n2)nc1,-,-,-,-,-,.,.
CCOc1ccc(NC(=O)c2sc3nc(N4CCOCC4)c4c(c3c2N)CC(C)(C)OC4)cc1,-,-,-,-,-,.,.
O=C(NNC(=O)C1CCN(S(=O)(=O)c2c(Cl)cccc2Cl)CC1)c1ccccc1O,-,-,56,-,-,54,54
CN(C)CCOc1nc(-c2ccccc2)nc2c1oc1ccccc12,-,-,71,-,-,-,.
CC1=CC(C)[C@H](/C=N/n2c(=O)[nH]c3c([nH]c4ccc(Br)cc43)c2=O)C(C)C1 (some centres undefined),-,-,97.7,-,-,-,.
O=C1C=C(N2CCOCC2)c2ccccc2C1=O,-,103.6,74.4,-,-,-,.
SMILES,Gli-Sufu antag,Beta apoptosis,Mdm2 MdmX PPI,697 NFkB inh,Jurkat NFkB inh,Mdm2 MdmX conf,FLuc counter
CCN(CC)CCNc1cc(C)c(C#N)c2nc3ccccc3n12,-,-,-,-,-,.,.
CCOC(=O)CN(C(=O)COC(=O)C1(c2ccccc2)CC1)c1ccc(F)cc1,-,-,-,-,-,.,.
COc1cc(OC)c2c(-c3ccccc3)cc(=O)oc2c1C(CCN1CCCC1)c1ccc2c(c1)OCO2 (centres undefined),-,-,81.2,-,-,-,.
COc1ccc(NC(=O)Nc2cc(C)ccn2)cc1,-,.,.,.,.,.,.
O=C(O)CN1C(=O)C(=O)N(Cc2cccc(F)c2)C1=O,-,-,-,-,-,.,.
COc1ccccc1CCC(=O)NNC(=O)c1cccs1,-,-,-,-,-,.,.
CCOc1cccc2sc(N(CCN(C)C)C(=O)CCS(=O)(=O)c3ccccc3)nc12,-,-,-,-,-,.,.
O=C(Nc1nncs1)C12CC3CC(CC(Cl)(C3)C1)C2,-,-,.,.,.,.,.
O=C(NNc1nc(-c2ccc(F)cc2)cs1)c1ccccc1,-,-,61.8,-,-,48.9,49.6
O=C(NCc1ccco1)c1cccc2c1C(=O)c1ccc(/C=C/c3ccccc3)cc1S2(=O)=O,-,-,53,-,-,47,69
C[C@@H]1CC=C[C@H]2[C@H]1C(=O)N(Cc1ccccc1)[C@H]2c1ccc(C(F)(F)F)cc1,-,-,-,-,-,.,.
C[C@@H]1CN([C@@H](C)CO)C(=O)c2cc(NS(C)(=O)=O)ccc2O[C@H]1CN(C)Cc1ccc(Oc2ccccc2)cc1,.,-,-,-,-,.,.
O=C(N/N=C/c1cc(Cl)cc([N+](=O)[O-])c1O)c1ccc2c(c1)OCO2,-,-,-,-,-,.,.
Cc1cccn2c(=O)c3cc(C(=O)NC4CCCCC4)c(=N)n(Cc4ccc(F)cc4)c3nc12,-,-,58,-,-,-,.
COc1ccc(CCN2C(=O)/C(=C\c3ccco3)SC2=S)cc1OC,-,.,75,-,-,47,79
CCOc1ccc(CCNC(=O)c2cc(S(=O)(=O)N3CCOCC3)ccc2C)cc1OCC,-,-,-,-,-,.,.
COc1ccccc1CNC(=O)CN(C)CC(=O)Nc1ccc(F)c(F)c1F,-,-,-,-,-,.,.
Cc1ccc(NC(=O)CCNC(=O)c2ccc([N+](=O)[O-])cc2)cc1C,-,-,.,.,.,.,.
O=C(CSc1nc2ccccc2c(=O)n1NC(=O)Cc1ccccc1)NCCc1ccccc1,-,-,-,-,-,.,.
Cc1c(/C=N/N=C2\CCC3C4CCc5cc(O)ccc5C4CCC23C)cnn1C (centres undefined),-,-,-,-,-,.,.
COc1cnc(-c2ccccn2)nc1NC(C)C,-,-,79,-,-,87,48
O=C(CN1C(=O)NC2(CCCC2)C1=O)N1CCCSC1=Nc1ccccc1,-,.,-,-,-,.,.
COc1cc(O)cc(O)c1C(=O)/C=C/c1ccccc1,-,-,52,-,-,-,.
CCOC(=O)C1=C(COC(=O)c2ccc(OC)c(S(=O)(=O)N3CCOCC3)c2)NC(=O)NC1C (centres undefined),-,.,.,.,.,.,.
Cc1ccc(S(=O)(=O)N2CCOCC2)cc1C(=O)NC1CCN(Cc2ccccc2)CC1,-,.,.,.,.,.,.
O=C(Nc1cccc(Cl)c1)c1nc[nH]c1C(=O)NCCCCNC(=O)c1[nH]cnc1C(=O)Nc1cccc(Cl)c1,-,-,86.4,-,-,-,.
COc1ccc(C(=O)NCCS(=O)(=O)N2CCOCC2)cc1,-,-,-,-,-,.,.
CC(=O)Nc1ccc(Nc2nc(-c3c(C)nc4ccccn34)cs2)cc1,-,-,66,-,-,47,66
Cc1ccccc1NC(=O)Cc1nc(COC(=O)c2ccc(S(C)(=O)=O)c([N+](=O)[O-])c2)cs1,-,.,97,-,-,94,57
Cc1cc(C)n(S(=O)(=O)/C=C/c2ccccc2)n1,-,-,72.7,-,-,89.3,52.5

# Source: PubChem BioAssay (several laboratories)
